“And” between values parts separate entries of the source, which are not always exact repeats. Equal entries are not always repeated. Hit rate of the full screen: of about 16,000 compounds, about 2,600 (16%) were called active. Roughly 20% stayed inconclusive and do not appear here. The call rests on the fitted dose curve; in most records, active means well fitted curve in the direction sought with a large enough effect; inconclusive means small, poorly fitted or top-dose-only effect, or effect the other way; inactive means no such curve, though single readings can be large or run the other way. Not all results are given here. Where a structure was tested more than once in an assay, its records may differ in their call.
molecular target: Cytochrome P450 2D6 (Homo sapiens) (UniProt P10635); assay: Cytochrome panel assay with activity outcomes; details: recombinant CYP, pro-luciferin dealkylation, luminescence, p450-cyp2d6; series mostly up to 57.1 µM
On the % scale 0 is the no-effect control and ±100 the full control effect.

Chain of Cytochrome P450 2D6 (Homo sapiens) (P10635 whole entry, looked up): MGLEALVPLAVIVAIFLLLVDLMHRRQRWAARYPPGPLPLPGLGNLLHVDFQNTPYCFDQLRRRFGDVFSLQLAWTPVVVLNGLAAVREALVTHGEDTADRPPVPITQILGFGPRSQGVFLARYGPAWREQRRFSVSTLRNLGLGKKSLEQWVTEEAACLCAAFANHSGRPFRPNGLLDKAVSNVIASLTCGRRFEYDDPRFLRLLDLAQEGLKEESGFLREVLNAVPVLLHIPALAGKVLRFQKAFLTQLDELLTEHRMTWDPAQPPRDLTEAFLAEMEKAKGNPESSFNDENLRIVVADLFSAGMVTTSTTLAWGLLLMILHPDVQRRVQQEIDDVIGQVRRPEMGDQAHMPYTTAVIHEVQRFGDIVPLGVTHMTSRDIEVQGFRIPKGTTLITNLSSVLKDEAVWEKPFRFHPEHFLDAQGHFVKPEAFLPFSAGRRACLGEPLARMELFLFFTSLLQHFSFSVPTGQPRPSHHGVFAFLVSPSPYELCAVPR

Row | Structure (SMILES) | activity, negative = inhibition | AC50
1 | CCCOc1cccc(-c2cc(-c3n[nH]c(=S)n3CC)c3ccccc3n2)c1 | – | 6.31 µM (active)
2 | CN(C)CCO[C@](C)(c1ccccc1)c1ccccn1 | -17.4% [at 25.6 µM] (inactive) | –
3 | CC1Cc2ccccc2N1C(=O)c1cc2c(=O)n3ccccc3nc2n1C (centres undefined) | – | inactive
4 | C[C@@]12C[C@H](O)[C@@H]3[C@H](CCC4=CC(=O)CC[C@]43C)[C@H]1CC[C@@H]2c1csc(N)n1 | -10.6% [at 11.4 µM] (inactive) | –
5 | CC1=CC(=O)CC(C)(C)[C@]1(O)/C=C\C(C)=C\C(=O)O | 11.4% [at 11.4 µM] (inactive) | –
6 | CSc1nc2ccccc2cc1/C=C(\C#N)c1ccccc1 | – | inactive
7 | O=C(Cc1csc(Nc2nc(=S)[nH]c3ccccc23)n1)NCc1cccc(Cl)c1 | – | inactive
8 | COc1ccc(-n2c(=O)c(-c3ccc(Cl)cc3)nc3cnc(N4CCNCC4)nc32)cc1 | – | inactive
9 | COc1ccc2[nH]cc(CCNc3ccnc(-c4ccc5c(c4)OCO5)n3)c2c1 | – | 7.94 µM (active)
10 | O=C(Nc1ccccc1)N1CCC2(CC1)CCN(C(=O)c1ccco1)CC2 | – | inactive
11 | CCC(Sc1nc(C)cc(=O)[nH]1)C(=O)Nc1nc2c(s1)CCCC2 (centres undefined) | – | inactive
12 | c1ccc(SCCc2ccncc2)cc1 | – | 2.82 µM (active) and 1.26 µM (active)
13 | CC1=C(\C=C/C(C)=C/C=C\C(C)=C\C(=O)O)C(C)(C)CCC1 | – | inactive and 2 µM (active)
14 | Cn1ncc2c(Cl)ncnc21 | 12.3% [at 11.4 µM] (inactive) | –
15 | COc1ccc(S(N)(=O)=O)cc1C(=O)NCCCN1CCN(c2cccc(Cl)c2)CC1 | – | inactive
16 | NCCSS(=O)(=O)CCN | 27.6% [at 11.4 µM] (inactive) | –
17 | CN(C)c1ccnc(-c2cccc(NS(C)(=O)=O)c2)n1 | – | inactive
18 | CC(C)(C)c1ccc(COC(=O)CNC(=O)CNC(=O)Cc2ccccc2)cc1 | – | inactive
19 | C=CCN(CC=C)C(=S)Nc1ccccc1 | – | inactive
20 | O=c1c(-c2ccccc2)nc2cnc(N3CCOCC3)nc2n1-c1ccccc1 | – | inactive
21 | O=C(O)c1cccnc1SCC(=O)N1CCCCCC1 | – | inactive
22 | COC(=O)N1CCC[C@@]2(CCN(c3ccccn3)C2)C1 | – | 12.6 µM (active)
23 | COc1ccc(C(=O)Nc2cc(C(C)=O)c(/C=C/N(C)C)oc2=O)cc1 | – | inactive
24 | O=C(Nc1nnc(SCc2ccc(Cl)cc2)s1)c1ccco1 | – | inactive
25 | C/C(CC(=O)Nc1cc(Cl)ccc1Cl)=N\NC(N)=S | – | inactive

Row | Structure (SMILES) | activity, negative = inhibition | AC50
26 | CSC1=N/C(=C\c2ccc(Br)o2)C(=O)S1 | – | inactive
27 | CN(C)Cc1ccccc1-c1nc(NCc2ccccc2)c2ccccc2n1 | – | 20 µM (active)
28 | CN(C)S(=O)(=O)c1ccc(NC(=O)COC(=O)c2ccccn2)cc1 | – | inactive
29 | Cc1c(C)c2c(c(C)c1O)CC[C@@](C)(CCC[C@@H](C)CCC[C@@H](C)CCCC(C)C)O2 | – | inactive
30 | CCN1C(=O)/C(=C/C=C2/SCCN2C)SC1=S | – | inactive
31 | CC(C)(C)NC[C@H](O)COc1cccc2[nH]c(=O)[nH]c12 | – | inactive
32 | CCN1/C(=C/c2ccc3cccc(C)c3[n+]2CC)Sc2ccccc21 | – | 0.0708 µM (active)
33 | COc1ncc2nc(-c3cc(F)cc(F)c3)c(=O)n(C[C@H]3CCCO3)c2n1 | – | inactive
34 | C[n+]1cn(CC(O)COCc2ccccc2)c2ccccc21 (centres undefined) | – | 1.12 µM (active)
35 | O=C(c1ccncc1)N1CCC[C@@]2(CCN(c3ccccc3)C2)C1 | – | inactive
36 | Cn1c(=O)c2c(nc(Cc3ccccc3)n2CC(=O)O)n(C)c1=O | 3.84% [at 11.4 µM] (inactive) | –
37 | NC(=O)C1CCN(C(=O)CN2C(=O)c3ccccc3S2(=O)=O)CC1 | – | inactive
38 | Cn1c(N)c(N=Nc2ccc(S(N)(=O)=O)cc2)c(=O)n(C)c1=O | 5.11% [at 11.4 µM] (inactive) | –
39 | CCOc1ccc(OCC)c(-c2c(=O)n(OCc3ccccc3C(=O)OC)c3ccccc3[n+]2[O-])c1 | – | inactive
40 | CCCCC/C=C\C[C@H](O)/C=C\c1cccc(C[C@H](O)CCCCO)n1 | – | inactive
41 | CCOC(=O)NNC1CC(=O)N(c2ccc(OC)cc2)C1=O (centres undefined) | – | inactive
42 | Cc1nc(NC(=O)c2ccccc2)sc1-c1csc(Nc2ccc(Cl)cc2)n1 | – | inactive
43 | CC1(C)C(=O)NC2=C1C(=O)C(=O)c1ccccc12 | – | 2.51 µM (active)
44 | COc1cc([C@H](O)CO)ccc1O | – | inactive
45 | NC(=S)Nc1cccc2cccnc12 | – | inactive
46 | C[C@H](NC[C@H](O)CP(=O)(O)CC1CCCCC1)c1ccc(Cl)c(Cl)c1 | – | inactive
47 | COc1ccc(N2CCN(C(=N)/C(C(C)=O)=C(\C)O)CC2)cc1 | – | inactive
48 | O=c1c(-c2cc(F)cc(F)c2)nc2cncnc2n1-c1ccccc1 | – | inactive
49 | Cc1cc2c(nc1C)CCCN2CC(O)CN1CCCc2nc(C)c(C)cc21 | -7.07% [at 11.4 µM] (inactive) | –

From PubChem BioAssay AID1851 (National Center for Advancing Translational Sciences (NCATS), 2009)
